Results on 105 molecules are retold here after ChEMBL document CHEMBL4513216, “Probing the Open Global Health Chemical Diversity Library for Multistage-Active Starting Points for Next-Generation Antimalarials” (ACS Infect Dis, 2020).

Among all 69,000 compounds or so, about 8,600 (12%) showed an effect of 50% or more. Many of the other results were omitted from the sample, so strong results are more common in it than they were.

The experiment has as its system Plasmodium berghei. Nature of the experiment: Screen against P. berghei liver stage (PbLuc), transformed with Luciferase, at 10uM. The format is functional, HepG2. As to conditions: tested at 10 uM.
Consider `c1cc(CNCc2cccc3c2OCCO3)cc(Cn2cncn2)c1`, for which the INHIBITION is -8.41%.

`O=C(c1ccnc(C2CCNCC2)c1)N1CCCC1`: the INHIBITION was 7.43%.

As for `CC1CCCN1Cc1cccc(C(=O)Nc2ccc3c(c2)CCC3=O)c1` (stereo not given), the INHIBITION worked out at 58.6%. For `COc1ccc(C(O)CNC(=O)NCc2c(C)cc(C)[nH]c2=O)cc1` (stereo not given), the INHIBITION is 16.9%.

As for `N#Cc1ccc(CN(CC(N)=O)C2CCCC2)c(Br)c1`, the INHIBITION was determined as 90.2%. In the case of `CN(Cc1ccco1)C[C@H]1OC[C@@H]2CCN(Cc3cccnc3)C[C@@H]21`, the INHIBITION was 41.4%. `Cc1ccsc1C(=O)N1CCC2(CC(C(=O)N(C)C(C)C)=NO2)C1` (stereo not given): the INHIBITION is reported as 56.6%. `Cn1c(CCNC(=O)Nc2cn[nH]c2)nc2ccc(F)cc21`: the INHIBITION worked out at -5.52%.

`Cc1nn(C)c(N(C)C)c1CNCC(O)COc1ccc(F)cc1` (stereo not given): the INHIBITION stood at 0%.

For `Cn1cc(CN2CCC[C@]3(C[C@@H](Oc4ncccc4F)CO3)C2)cn1`, the INHIBITION is recorded as 35.5%. With `CN1C[C@H]2CC[C@@H](CC1=O)N2C(=O)c1cc2ccccc2[nH]c1=O`, the INHIBITION was -7.53%.

For `c1coc(-c2nc(CNCCn3cccn3)cs2)c1`, the INHIBITION is on record as 21.5%. To `CC(C)c1nsc(N2CCOC3(CCCC3)C2)n1` belongs -10.3%. Take `CN1CC2(CCN(C(=O)Cc3ccccn3)CC2)OCC1=O`: the INHIBITION worked out at -28.2%. For the molecule `CNC(=O)c1cc2c(nc1NCC1CC1)CCN(CC1CC1)CC2`, the INHIBITION worked out at 8.67%. Take `O=C(Nc1ccccc1F)C1CSCN1C(=O)CCc1ccco1` (stereo not given): the INHIBITION is recorded as -39.2%.

Take `Cc1nn(C)c(Cl)c1C1CCCN1Cc1cn2ccsc2n1` (stereo not given): the INHIBITION turned out to be 24.8%. To `CCn1cc(NC(=O)C(C)n2ncc(Cl)c2C)c(C(=O)OC)n1` (stereo not given) belongs 6.83%; to `O=C(O)CCC(=O)Nc1nn(Cc2ccc(F)cc2)cc1Cl`, 46.6%; to `Cc1cccc(OCCC(=O)NC(C)c2nnc3n2CCC3)c1` (stereo not given), 26.4%. Turning to `CCc1cnccc1C(=O)NC1CCN(C(=O)C2CCCCC2)CC1`, the INHIBITION is listed as 38.7%. Consider `O=C(NCc1cccnc1)N1CCc2ncnc(NC3CC3)c2CC1`, for which the INHIBITION is recorded as 4.98%. In the case of `N#Cc1ccc(N2CCC3(CCC(=O)N3CCN3CCCC3)CC2)nc1`, the INHIBITION turned out to be 68.4%. Take `CC(C)NC(=O)c1cc2c(c3ccccc3n2C)n1C(=O)N(C)C`: the INHIBITION turned out to be 36.9%. As to `O=C(C1CCC2(CCN(c3nncs3)CC2)CO1)N1CCCC1` (stereo not given), the INHIBITION is reported as 57.1%. As to `Cc1nn(C)c(Cl)c1C(=O)NCc1cccnc1N1CCOCC1`, the INHIBITION was -13%. In the case of `O=C(Cc1cccc(F)c1)NCCCNC(=O)c1cccc(O)c1`, the INHIBITION was found to be -29.7%. To `Fc1ccc(CN[C@@H]2COC[C@H]2c2ccc(F)cc2)cc1` belongs -27.1%; to `Cn1cccc1C(CNC(=O)c1ccc(F)cc1F)N1CCCCCC1` (stereo not given), 34.7%. For `Cc1ccc(CN(CCCN(C)C)Cc2cnc(C)n2C)o1`, the INHIBITION is recorded as 9.93%.

Consider `CN(C)CCOc1cccc(CN2CCCC3(C2)CN(C)C(=O)O3)c1` (stereo not given), for which the INHIBITION came out at 20.9%. For `CS(=O)(=O)NC(=O)c1nnn(-c2ccccc2)c1C1CC1`, the INHIBITION stood at 8.64%.

For the molecule `Cc1ncccc1NC(=O)[C@H]1C[C@@H]2CCN(Cc3nccs3)C[C@@H]2O1`, the INHIBITION was 31.8%. For `CN(C)CCC1CCN(Cc2ccn(C)c(=O)c2)CC1`, the INHIBITION is given as -8.11%. `Cn1cc(CN2CCCN(C(=O)c3ccc4ccccc4n3)CC2)cn1`: the INHIBITION is listed as 52.35%. In the case of `Cc1noc(C)c1CN(C)c1ncnc2ccccc12`, the INHIBITION turned out to be 35.6%. Consider `Cc1nn(C)c(N(C)C)c1CNCc1cccc(CN(C)C)c1`, for which the INHIBITION is recorded as -72.2%.

Take `CCc1ncncc1C(=O)NCCNc1ncnc2sccc12`: the INHIBITION came out at 41.3%. For the molecule `Cc1cc(NCc2csc(C)n2)no1`, the INHIBITION is reported as 29.4%. `CCC[C@@H]1CN(S(=O)(=O)c2ccc(C)c(F)c2)C[C@H]1N(C)C`: the INHIBITION is given as 37.8%. The figure for `CSc1ccccc1CN1C[C@H]2C(=O)N(CC3CC3)C[C@@]2(C(=O)O)C1` is -26.9%; for `CS(=O)(=O)c1ccc(CNc2nccc(C(F)(F)F)n2)cc1` it is -33.9%. Turning to `CS(=O)(=O)NC[C@]12COC[C@H]1CN(CC1CCC1)C2`, the INHIBITION was 66.6%. For the molecule `O=C(c1cc(Cl)c2c(c1)OCO2)N1CCN(c2ncccn2)CC1`, the INHIBITION is recorded as 15.4%. Take `COc1cccc(C(C(=O)O)N2CCSCC2)c1F` (stereo not given): the INHIBITION is 17%. The figure for `CCc1nc(CN2CCCC(NCc3nnc(C4CC4)n3C)C2)no1` (stereo not given) is 1.75%; for `O=C(Cn1ncc2c(c1=O)CCCC2)Nc1cccc2[nH]ccc12` it is 30.2%.

As to `Cc1nn(C)c(N2CCOCC2)c1CNC(C)c1ccccn1` (stereo not given), the INHIBITION is listed as 36.2%. For the molecule `C=C(C)CN1CCC(NC(=O)Nc2cc(C(N)=O)ccc2OC)CC1`, the INHIBITION is recorded as 32.5%.

With `CC(C)CN1CCc2[nH]cnc2C12CCN(C(=O)c1ccnn1C)CC2`, the INHIBITION is 65.8%.

On to `CCCOC(C)C(=O)NCc1cc2n(n1)CCCN(C1CCCCC1)C2` (stereo not given), for which the INHIBITION is 14.8%. Take `COc1c(Cl)cccc1NCc1csc(NC(C)=O)n1`: the INHIBITION turned out to be 89.4%. On to `Cc1noc(C)c1CN1C[C@@H]2COC[C@@H](C(=O)N3CCCO3)[C@@H]2C1`, for which the INHIBITION was 57.9%. On to `Cc1ccccc1C(=O)Nc1cnn(CCN2CCOCC2)c1`, for which the INHIBITION was determined as -21.3%. To `COCCS(=O)(=O)NC(C)c1ccc(-n2nc(C)cc2C)cc1` (stereo not given) belongs 69.7%; to `O=C(c1ccncc1F)N1CCc2onc(COc3cccnc3)c2C1`, 29.9%; to `CNC(=O)CN1CC[C@H]2CN(C(=O)c3cccn3C)C[C@H]2C1`, 9.51%. Consider `CCC(C)NC(=O)c1cncc(Br)c1` (stereo not given), for which the INHIBITION is -76.5%. In the case of `Cn1ccnc1CN1CCCC(CCc2ccc(F)c(F)c2)C1` (stereo not given), the INHIBITION is given as 37.7%. To `CCc1nc(NC(=O)Cc2csc(-c3nnc[nH]3)n2)sc1C` belongs 55.4%. As to `O=C(c1ccc(S(=O)(=O)NCC(F)F)cc1)N1C[C@H]2CNC[C@H]2C1`, the INHIBITION came to 69.3%. As for `CC(C)n1nc2c(cc1=O)CN(c1ncnc3sccc13)CC2`, the INHIBITION was 88.5%. As to `COCc1noc(-c2ccc(N3CCCCC3CCCO)nc2)n1` (stereo not given), the INHIBITION worked out at 35.8%.

Take `Cc1nn(C)cc1Cn1c(=O)c(C)nc2ccccc21`: the INHIBITION was -11.4%. As to `Cn1cc(N2CCCC(SCc3ccco3)C2=O)cn1` (stereo not given), the INHIBITION is 9.79%. `Cn1nc(Br)c2c(NCCN)ncnc21`: the INHIBITION is reported as 15.7%. Take `O=C1[C@H]2CN(Cc3ccco3)C[C@H]2CN1c1ccsc1`: the INHIBITION was 31.1%. In the case of `CCc1nnc(CN2CCc3cnc(C)nc3C2)o1`, the INHIBITION is listed as -36.6%. Turning to `Nc1ccc(-c2cnc(C3CCCN3)cn2)cn1` (stereo not given), the INHIBITION turned out to be -4.175%.

`Cc1ccc(CN2CCc3[nH]nc(C(=O)N(C)C)c3C2)s1`: the INHIBITION was 8.74%.

Take `Cc1nc(C(C)C)ncc1C(=O)N1CCCC(N2CCCC2)C1` (stereo not given): the INHIBITION was 26.8%. For `CC(O)CN1CCN(C(=O)c2cccc3[nH]ncc23)CC1` (stereo not given), the INHIBITION worked out at -31.8%. The figure for `CNC(=O)C1CN(c2ncccn2)CCN1Cc1ccccc1` (stereo not given) is 19.3%; for `COCCNC(=O)[C@H]1C[C@@H]2CCN(CCc3ccccc3)C[C@H]2O1` it is 59%; for `CCc1nc(CN(C)C2CCCN(c3cccnn3)C2)no1` (stereo not given) it is 14.1%. Take `CCN(CC)C(=O)c1ccc(Cl)c(NC(=O)c2cnc(C)cn2)c1`: the INHIBITION is reported as 51.2%. Turning to `Cc1ccc(CN2CCS(=O)(=O)C(C)(C)C2)cc1C`, the INHIBITION was determined as 70.1%.

For the molecule `Cc1noc(C)c1CCC(=O)N1CCN(Cc2cscn2)CC1`, the INHIBITION is reported as 1.7%. Turning to `O=C(O)c1c(-c2cccnc2)ncc2c1CCN(Cc1ccccn1)C2`, the INHIBITION was -33.9%. `CCc1nccn1-c1cncc(C2CCCN2)n1` (stereo not given): the INHIBITION worked out at 51.7%. To `O=C([C@H]1C[C@@H]2CCN(c3cccc(F)c3)C[C@H]2O1)N1CCCCO1` belongs 23.3%; to `O=C(c1cccc(F)c1)N1CC[C@@H]2CN(c3ncccn3)CCO[C@@H]2C1`, 48.6%; to `c1ccc2c(c1)CC(n1ccnc1-c1cc3n(n1)CCCNC3)CO2` (stereo not given), 18.5%. For `COc1cccc(C2c3c(n[nH]c3C)N=C3COC(=O)C32)c1OC` (stereo not given), the INHIBITION is recorded as -7.77%. Take `CC[C@H](C)Nc1ncc(-c2ccn(C3CCN(C(C)=O)CC3)n2)cn1`: the INHIBITION was 24.8%. Regarding `COc1ccc(-c2nc(C(=O)NCC3CCOC3)cs2)cc1OC` (stereo not given), the INHIBITION stood at 34.7%. The figure for `CCc1nc(C2CCCN(C(=O)c3ccc(Cl)cc3)C2)no1` (stereo not given) is 23.4%; for `CCCNCc1cn(Cc2ccccc2)nc1-c1cccnc1` it is 16.5%; for `CCS(=O)(=O)N(C)CC(=O)Nc1ccc(Br)cn1` it is 6.81%. For the molecule `CC(C)CCN1C[C@@H]2C[C@H](C(=O)N3CCCC3)[C@H](C1)O2`, the INHIBITION worked out at 10.6%. The figure for `O=C(N1CCOCC1)[C@@]12CCO[C@@H]1CCN(C1CCC1)C2` is 16.8%. As for `Cc1cnc(N2CCCC3(CCN(Cc4csc(C)n4)C3=O)C2)nc1` (stereo not given), the INHIBITION is on record as -49.8%. The figure for `CC(=O)N1CC(=O)N(c2ccsc2)CC12CCN(Cc1ccoc1)C2` (stereo not given) is -3.58%; for `CC(=O)N1CCCC1C(=O)NCCOc1ccc(C(C)C)cc1` (stereo not given) it is 29.4%. As to `O[C@@H]1CCN(CC2CCOC2)[C@H]1Cc1cccnc1` (stereo not given in full), the INHIBITION turned out to be 23.1%. Turning to `Cc1cc(C(=O)N(C)C2CCN(C)C2)c2ccc(F)cc2n1` (stereo not given), the INHIBITION was 21.5%. Regarding `CCn1c(Cn2cncn2)nnc1C1CCN(Cc2ccncc2)CC1`, the INHIBITION amounted to -22.1%. To `CCCn1ccnc1-c1cccc(NC(=O)C2CCCOC2)c1` (stereo not given) belongs 55%; to `CCCS(=O)(=O)N1Cc2nccn2CC(CN(C)C)C1` (stereo not given), -57.5%; to `O=C(c1ccncc1F)N1CCc2ncnc(-c3ccncc3)c2CC1`, -7.39%. For `CC(C)c1nnc2n1CC(CNC/C=C/c1ccccc1)CC2` (stereo not given), the INHIBITION is recorded as 51.3%. The figure for `CS(=O)(=O)NC[C@]12COC[C@H]1CN(C(=O)C1CCCCC1)C2` is 13.6%; for `O=C(N1CCOCC1)N1CCN(c2ccnc3ccsc23)CC1` it is 5.76%. Turning to `Cc1nnsc1CN1C[C@@H]2CC[C@H]1CN(Cc1ccccc1)C2`, the INHIBITION amounted to 46.4%.

Take `CCOCC(=O)N1CCC(C(O)c2ccc(F)cc2)CC1` (stereo not given): the INHIBITION was -6.99%.
